Assay outcomes: PubChem BioAssay, National Center for Advancing Translational Sciences (NCATS)
Rows were chosen to be rich in hits. Some 8.8% of all compounds tested hit in one or more screens of this group.
KB-3-1 tox – KB-3-1 parental cell cytotoxicity | KB-3-1 viability, CellTiter-Glo ATP luminescence, 72 h | Potency, µM (highest dose often 46.1 µM), usual class: cytotoxic | actives 1.4% (n = 400,000); further: potency means the concentration at half of the fitted maximal effect; nearly all actives have a fitted effect of over 60% in size
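Cells are dispensed, compounds pinned in, plates held at 37 °C for 72 h, then CellTiter-Glo is added and luminescence read after 10 minutes. Cell line: parental KB-3-1 in phenol-red-free DMEM, 10% FBS.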
IL-1B inflam inh – inhibitors of inflammasome signaling (IL-1 beta secretion); actives 4.7% (n = 360,000); THP-1 LPS/ATP IL-1B secretion, AlphaLISA, 16 h; stronger effect = lower value; activity change, % at 57.5 µM; in the data active means activity change below about -50%; inconclusive means mostly about -30% to -49%
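THP-1 cells pretreated 1 hr with compounds (up to 57.5 uM final), then stimulated with LPS (250 ng/mL final) plus ATP (1.25 mM final); secreted IL-1B measured by AlphaLISA after 16 hr, decreased signal indicating inhibition.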
HT1080 IDH1KD tx – HT-1080 IDH1 knockdown cell toxicity (counter line); AID 686971; HT-1080 IDH1 knockdown viability, ATP luminescence, 48 h; Potency, µM (titrated, usually from 46.1 µM), without a hit: top-dose activity, negative = toxicity, most hits filed as cytotoxic; actives 2% (n = 360,000);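 further: potency means the concentration at half of the fitted maximal effect; 0% = DMSO wells and -100% = cell-free medium wells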
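In this qHTS, HT-1080 cells depleted of IDH1 are exposed for 48 h at 37 °C to compound titrations. Toxicity is scored from CellTiter-Glo luminescence, with DMSO as full viability and medium alone as none.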
HT1080NT lethal – kills 2HG-producing HT-1080-NT fibrosarcoma cells | HT-1080-NT fibrosarcoma viability, CellTiter-Glo ATP luminescence, 48 h | Potency, µM (series often up to 46.1 µM), inactives show at the top dose activity, negative = less viability, usual class: cytotoxic | actives 1.6% (n = 360,000) | AID 686970;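 further: NT is the 2HG producing partner of a matched IDH1 knockdown line; potency means the concentration at half of the fitted maximal effect; 0% = DMSO-treated cells and -100% = media-only wells without cells; nearly all actives have a fitted effect of over 55% in size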
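Fibrosarcoma NT cells, 750 per well in 5% FBS RPMI, were exposed to compound for 48 hours. Viability: CellTiter-Glo luminescence.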
KB-V1 cytotox – KB-V1 MDR subline cytotoxicity | Potency, µM (highest dose often 46.1 µM), actives largely listed as cytotoxic | actives 3.4% (n = 400,000) | KB-V1 MDR cells viability, CellTiter-Glo, 72 h | AID 1347076; further: potency means the concentration at half of the fitted maximal effect; nearly all actives have a fitted effect of over 60% in size
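In this primary screen, KB-V1 cells overexpressing P-gp are incubated with library compounds (lowest to highest concentration) for 72 h at 37 degrees C before a luminescent ATP viability read.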
An asterisk follows results filed as active; i = inactive; ? = inconclusive; . = no result shown; [ ] = remark or other dose. Unless noted, the call rests on the fitted dose curve; in most records, active means well fitted curve in the direction sought with a large enough effect; inconclusive means small, poorly fitted or top-dose-only effect, or another doubt; inactive means no such curve, though single readings can be large; an effect the other way counts as inactive or inconclusive. Unless noted, on the % scale 0 is the no-effect control and ±100 the full control effect.

SMILES	KB-3-1 tox	IL-1B inflam inh	HT1080 IDH1KD tx	HT1080NT lethal	KB-V1 cytotox
CN(C)c1nc(NCc2ccccc2)nc(SCC(N)=O)n1	i	24	-11%	0%	i
Cc1ccc(N2C(=O)C(CC(=O)Nc3ccc(F)cc3)N(Cc3ccc4c(c3)OCO4)C2=O)cc1 (stereo not drawn)	i	.	.	.	i
CN(C(=O)COC(=O)c1ccc2ccccc2n1)c1ccccc1	i	21	-13%	-8%	i
O=C(Nc1ccc(Cl)cc1)NC1CCCC1Cc1ccco1 (stereo not drawn)	i	-89*	?	-15%	i
O=C(NCc1cccc(F)c1)C1CCN(c2nn3cc(-c4ccc(F)cc4)nc3s2)CC1	i	.	.	.	i
CC(=O)Nc1ccc(C(=O)OCC(=O)c2cccc([N+](=O)[O-])c2)cc1	i	28	11%	7%	i
C=CCc1cccc(/C=N/NC(=O)CCC(=O)Nc2ccc(F)cc2)c1O	?	124	23µM*	?	i
Cn1nnc(NC(=S)NC(=O)Cc2ccccc2)n1	i	22	13%	11%	i
Cc1ccc(S(=O)(=O)N2CCN(CC(=O)NC3CCCc4ccccc43)CC2)c(C)c1 (stereo not drawn)	i	?	-19%	-23%	4.1µM*
Cc1ccc(C(=O)OCC(=O)Nc2cccc(S(=O)(=O)NC3=NCCCCC3)c2)c(C)c1	i	0	0%	-14%	i
N#Cc1ccsc1NC(=O)CN1CCN(c2ccc(O)cc2)CC1	i	0	-6%	?	i
Cc1cc(SCC(=O)c2ccc(O)c(O)c2)n2nc(C)c(-c3ccccc3)c2n1	?	0	9.2µM*	8.2µM*	?
CCOc1ccccc1NC(=O)COC(=O)c1cnc(C)cn1	i	5	3%	5%	i
CCOC(=O)c1cc2c(C)n(-c3ccc(OCC)cc3)c(C)c2ccc1=O	?	-19	-19%	-19%	2.6µM*
CCOc1ccc(Oc2ccc(C(F)(F)F)cc2N)cc1	i	-18	-3%	-1%	i
COc1ccc2[nH]c(C)c(C(=O)CN3CCN(C/C=C/c4ccccc4)CC3)c2c1	i	?	-1%	-1%	i
N/C(=N\c1nc2c(c(=O)[nH]1)CCC2)Nc1cccc2ccccc12	23µM*	22	-14%	6%	?
CN(Cc1nc(Cc2ccccc2F)no1)CC1(N2CCOCC2)CCCCC1	i	-15	1%	3%	i
CCOC(=O)[C@]12CCCC=C1N(CCc1ccc(OC)c(OC)c1)C(=O)[C@H](CC(=O)N1CCCC1)C2	?	-11	-20%	0%	i
O=C(Nc1ccc(N2CCN(C(=O)c3ccc(Cl)cc3)CC2)cc1)c1ccc([N+](=O)[O-])o1	i	-107*	2.6µM*	10µM*	i
Cc1nnc(-c2cccc(Br)c2)c2cn(-c3ccccc3)nc12	?	?	-14%	-4%	?
O=[N+]([O-])c1c(NCCCO)cc(Sc2nc3ccccc3s2)c2nonc12	i	?	6.3µM*	11µM*	i
Cc1ccc(N2C(=O)CC(N3CCN(c4ccc(F)cc4)CC3)C2=O)c(C)c1 (stereo not drawn)	i	7	2%	1%	i
COc1ccc(NCc2ccc3c(c2)OCO3)cc1Cl	i	-93*	1%[9.24 µM]	-24%	i
COc1cc(/C=C/C(=O)c2c(O)cc(C)oc2=O)cc(OC)c1O	?	-55*	?	?	?
SMILES	KB-3-1 tox	IL-1B inflam inh	HT1080 IDH1KD tx	HT1080NT lethal	KB-V1 cytotox
O=C(c1csc2c1CCCC2)N1CCN(c2ccc(F)cc2)CC1	i	14	-18%	-1%	i
CCOc1ccc(S(=O)(=O)NCc2ccncc2)cc1	0.82µM*	-12	-18%	-16%	0.65µM*
CN(C)CCCNc1c2c(nc3ccccc13)CCC2	?	-69*	-19%	-29%	i
Cc1nc2c(C)cccc2c2c1CCN2c1ccccc1F	i	-76*	?	-8%	i
Cc1ccc(C2C=C(c3ccccc3OC(F)F)Nc3ncnn32)cc1 (stereo not drawn)	?	-3	5%	-2%	21µM*
CCc1ccc(CN2CCCC(CCC(=O)N3CCN(c4ccccn4)CC3)C2)o1 (stereo not drawn)	i	-11	-1%	23%	i
Cn1c(SCC(=O)N2CCc3ccccc3C2)nnc1-c1ccncc1	i	23	0%	1%	i
CCN1CCN(C(c2cccc(Cl)c2)c2c(O)cc(C)n(CCOC)c2=O)CC1 (stereo not drawn)	i	.	.	.	i
Cc1nc2c(nc1C)C(=O)c1ccccc1C2=O	16µM*	-28	18µM*	?	9.2µM*
CCN(CC)C(=O)Oc1ccc2oc(=O)cc(-c3cc4cccc(OC)c4o3)c2c1	i	-65*	2%	15%	?
C=CCNc1ncnc2c1ncn2[C@H]1CN(Cc2cc(OC)c(OC)c(OC)c2)C[C@@H](CO)O1	i	-12	0%	19%	i
CC(C)Oc1cc(NC(=O)CS(=O)CC(=O)Nc2cccc(C(F)(F)F)c2)c(Cl)cc1Cl (stereo not drawn)	i	-63*	?	?	i
COc1ccc(C)cc1NC(=O)C1CCN(S(=O)(=O)c2ccc3[nH]c(=O)oc3c2)CC1	i	.	.	.	i
COc1ccccc1OC(C)C(=O)N(Cc1ccco1)C1CCS(=O)(=O)C1 (stereo not drawn)	i	3	0%	-1%	i
NC(=O)C(=O)NCCCN1CCOCC1	i	33	-1%	2%	i
Cc1cc(Br)ccc1NC(=O)CNC(=O)CN(C)C1CCS(=O)(=O)C1 (stereo not drawn)	i	-8	21%	11%	i
O=C1NC[C@H](Cc2ccccc2)N(C[C@@H]2CCCN2C[C@H](Cc2ccccc2)N2C[C@H](Cc3ccccc3)N(CC3CCCCC3)C(=O)C2=O)C1=O	i	-77*	?	?	i
COc1ccccc1N1CCN(C(=O)c2cc3c(=O)oc4ccc(C)cc4c3s2)CC1	i	.	.	.	i
CCOC(=O)c1cnc2ccc(OC)cc2c1Nc1ccc(N2CCN(C)CC2)cc1	i	-24	23µM*	?	i
CCOC(=O)N1CCC(N2Cc3cccc(C(=O)Nc4ccc(F)cc4)c3C2=O)CC1	?	1	-1%	1%	?
CCN(CC)CCCn1c2c(c(SCC(=O)Nc3ccc(OC(F)(F)F)cc3)nc1=O)CCC2	i	-69*	-16%	-14%	i
c1ccc2c(c1)oc1c(NCCN3CCOCC3)ncnc12	i	-5	2%	-10%	23µM*
O=C(CSc1nc2ccccc2[nH]1)Nc1ccc(F)cc1	i	-26	-3%	0%	i
COc1cccc(CC2(CO)CCCN(Cc3cc(F)ccc3-n3cccn3)C2)c1 (stereo not drawn)	i	-3	?	?	?
Cc1ccc(NC(=O)c2c(Cl)n(C)c3ccccc23)cc1	?	-8	?	-14%	6.5µM*
